TROY NFkB inh: TROY signaling inhibition; inhibition, % at 10 µM; Q293 LMP1-TROYcd NF-kB luciferase reporter, 4 h; 360,000 compounds, 0.98% hits;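 active = compounds whose plate-normalised and pattern-corrected inhibition of the luciferase reporter signal at the single screening dose is 50% or more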
MITF TRPM1 inh: MITF TRPM1 promoter inhibition in SK-MEL-5 cells; SK-MEL-5 TRPM1 promoter luciferase, 24 h; inhibition, % at 12.5 µM; 330,000 compounds, 0.83% hits;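 active = mean inhibition across replicates of 60% or more, whatever share of single replicates reaches that level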
Shn3 3UTR inh: reduces Shn3 3'UTR luciferase signal in osteoblasts; Clone20 osteoblast Shn3 3'UTR firefly luciferase, 24 h; inhibition, % at 12.5 µM; 360,000 compounds, 0.52% hits; AID 588674;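 active = mean inhibition of at least 75% with every replicate also reaching 75%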;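 also: 0% = median of neutral control wells and 100% = pilot-screen positive control compound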
TWEAK-Fn14 inh: blocks TWEAK-Fn14 interaction in a reporter cell assay | TWEAK-stimulated Fn14 reporter cells, luciferase luminescence, 8 h | inhibition, % at 10 µM | 360,000 compounds, 2% hits | AID 1159606; in the data active = inhibition above about 50%
HIF-2a inh: HIF-2a inhibition; inhibition, % at 18.8 µM; 786-0 RCC cells HIF-2a reporter, luciferase luminescence, overnight; 360,000 compounds, 0.72% hits;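 active = inhibition of the luminescence signal of 40% or more relative to plate controls, in a single-dose primary screen at 18.75 µM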
LMP1 NFkB inh: inhibitors of Epstein-Barr LMP1-induced NF-kappaB reporter | LMP1-induced NF-kappaB luciferase reporter cells, luminescence | inhibition, % at 12.5 µM | 350,000 compounds, 0.69% hits; in the data active = inhibition above about 41%;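 also: 0% = neutral control wells and 100% = reference inhibitor control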
* = called active by the depositor. Hits are enriched below; roughly 3.4% of the tested compounds scored in any of these assays.

CC(=O)OCCNc1cc(SCc2ccco2)c2nonc2c1[N+](=O)[O-] was read as TROY NFkB inh -30, MITF TRPM1 inh 15, Shn3 3UTR inh -22, TWEAK-Fn14 inh -2, HIF-2a inh 8 and LMP1 NFkB inh 3.
For Oc1ccccc1C1=Nc2ncnn2C(c2ccc(F)cc2)C1 (stereo unspecified) the results were TROY NFkB inh 15, MITF TRPM1 inh 18, Shn3 3UTR inh -10, TWEAK-Fn14 inh 5, HIF-2a inh 5 and LMP1 NFkB inh 62*.
Screening COC(=O)c1ccc2nc(C)cc(Nc3ccccc3C)c2c1 returned TROY NFkB inh -6, MITF TRPM1 inh 8, Shn3 3UTR inh 10, TWEAK-Fn14 inh -13, HIF-2a inh -4 and LMP1 NFkB inh 15.
`COc1cc(OC)cc(C2=Cc3ccccc3C(CC(C)=O)N2c2ccc(C#CC3(O)CCCCC3)cc2)c1` (stereo unspecified) gave TROY NFkB inh 36, TWEAK-Fn14 inh 52* and HIF-2a inh 11.
Screening C[C@H](CO)N1C[C@H](C)[C@@H](CN(C)C(=O)CCCN(C)C)OCc2cn(nn2)CCCC1=O returned TROY NFkB inh -11, Shn3 3UTR inh -14, TWEAK-Fn14 inh -40, HIF-2a inh -25 and LMP1 NFkB inh 6.
`COc1cc(C2CC(=O)Oc3cc(C)cc(C)c32)cc(OC)c1OC` (stereo unspecified) gave TROY NFkB inh -20, MITF TRPM1 inh 0, Shn3 3UTR inh -11, TWEAK-Fn14 inh 2, HIF-2a inh 10 and LMP1 NFkB inh -3.
Screening Cc1cccc(-c2noc(CN(C(=O)C(c3ccccc3)c3ccccc3)C(C)C)n2)c1 returned TROY NFkB inh -15, Shn3 3UTR inh 84*, TWEAK-Fn14 inh 7, HIF-2a inh -6 and LMP1 NFkB inh -1.
Screening COc1cc(C(=O)Nc2nc3ccc(C)cc3s2)ccc1OCc1c(C)noc1C returned TROY NFkB inh -19, MITF TRPM1 inh 18, Shn3 3UTR inh 19, TWEAK-Fn14 inh 50*, HIF-2a inh -56 and LMP1 NFkB inh 7.
For CN(CC(=O)Nc1ccc(N2CCOCC2)cc1)Cc1c(O)ccc2ccccc12 the results were TROY NFkB inh 50*, MITF TRPM1 inh 11, Shn3 3UTR inh 4, TWEAK-Fn14 inh 34, HIF-2a inh -4 and LMP1 NFkB inh -1.
Screening CCOc1ccc(-c2nnc(-c3cccs3)o2)cc1 returned TROY NFkB inh 22, MITF TRPM1 inh -17, Shn3 3UTR inh -35, TWEAK-Fn14 inh 63*, HIF-2a inh -51 and LMP1 NFkB inh 8.
Screening Cc1oc(-c2ccc(Cl)cc2)nc1CN1CCC(C(=O)NCCCN2CCCC2=O)CC1 returned TROY NFkB inh 2, MITF TRPM1 inh 1, Shn3 3UTR inh 19, TWEAK-Fn14 inh -4, HIF-2a inh 7 and LMP1 NFkB inh 9.
For C[C@@H]1ON(C)[C@H]2C[C@H]3c4[nH]c5ccc(-c6ccc7c(c6)OCO7)cc5c4CCN3C[C@@H]12 the results were TROY NFkB inh 30, Shn3 3UTR inh -35, TWEAK-Fn14 inh 85*, HIF-2a inh -105 and LMP1 NFkB inh -20.
Screening Cc1nc(C(=O)NNC(=O)c2ccc(Cl)cc2)cs1 returned TROY NFkB inh -27, MITF TRPM1 inh 2, Shn3 3UTR inh 13, TWEAK-Fn14 inh 8, HIF-2a inh -41 and LMP1 NFkB inh 18.
`COC(=O)[C@@]12C[C@@H](CC(=O)N3CCOCC3)C(=O)N(CCc3ccc(OC)c(OC)c3)C1=CCC(C)(C)C2` gave HIF-2a inh 1.
`CCN1CCc2c(sc(NC(=O)c3ccc(S(=O)(=O)N4CCCCCC4)cc3)c2C(=O)NC)C1` gave TROY NFkB inh -10, MITF TRPM1 inh 67*, Shn3 3UTR inh 11, TWEAK-Fn14 inh -8, HIF-2a inh 16 and LMP1 NFkB inh -2.
Cc1oc(-c2cc(F)ccc2F)nc1CN1CCC(C(=O)N2CCOCC2)CC1 was read as TROY NFkB inh 3, MITF TRPM1 inh 0, Shn3 3UTR inh 1, TWEAK-Fn14 inh -2, HIF-2a inh 10 and LMP1 NFkB inh -6.
`Cc1nc(-c2ccccc2)cn(O)c1=O` gave TROY NFkB inh 6, MITF TRPM1 inh 15, Shn3 3UTR inh -1, TWEAK-Fn14 inh 64*, HIF-2a inh 2 and LMP1 NFkB inh 0.
`COC(=O)C=CC(=NNc1ccccc1)c1ccccc1` gave TROY NFkB inh -17, MITF TRPM1 inh -7, Shn3 3UTR inh 6, TWEAK-Fn14 inh 20, HIF-2a inh -9 and LMP1 NFkB inh 6.
`COc1ccc(CNc2nn3c(-c4cccc(C(=O)N(C)C)c4)cnc3s2)cc1` gave TROY NFkB inh 50*, Shn3 3UTR inh -12, TWEAK-Fn14 inh 81* and HIF-2a inh 23.
Screening Cc1cc(OCc2cc(C(=O)N3CCN(CC4CC4)CC3)no2)cc(C)c1Cl returned TROY NFkB inh -9, MITF TRPM1 inh -11, Shn3 3UTR inh 3, TWEAK-Fn14 inh -2, HIF-2a inh -79 and LMP1 NFkB inh -2.
For C#CCOc1ccc2ccccc2c1/C=C(/C#N)c1ccc(C(=O)O)cc1 the results were TROY NFkB inh -16, MITF TRPM1 inh 6, Shn3 3UTR inh -4, TWEAK-Fn14 inh 13, HIF-2a inh 7 and LMP1 NFkB inh 6.
`CCCCOC(=O)c1ccc(NC(=O)Nc2ccc(OC)c(OC)c2)cc1` gave TROY NFkB inh 1, MITF TRPM1 inh -6, Shn3 3UTR inh 1, TWEAK-Fn14 inh 15, HIF-2a inh -12 and LMP1 NFkB inh 1.
`Cc1ccc(OCC(=O)Nc2ccc3c(c2)OCCO3)cc1C` gave TROY NFkB inh 44, MITF TRPM1 inh 14, Shn3 3UTR inh 26, TWEAK-Fn14 inh 54*, HIF-2a inh -60 and LMP1 NFkB inh 10.
`COc1ccccc1C(=O)N1CCN(C(=O)c2oc3c(C)c(C)ccc3c2C)CC1` gave TROY NFkB inh 13, Shn3 3UTR inh -2, TWEAK-Fn14 inh 0, HIF-2a inh 3 and LMP1 NFkB inh 25.
`Cc1ccc(C(=O)Nc2cccc(C(=O)O)c2)cc1S(=O)(=O)N1CCCCC1` gave TROY NFkB inh -18, MITF TRPM1 inh 24, Shn3 3UTR inh 2, TWEAK-Fn14 inh -15, HIF-2a inh -66 and LMP1 NFkB inh 44*.
Screening COc1cc(CNc2ncnc3c2[nH]c2ccc(C)cc23)cc(OC)c1 returned TROY NFkB inh 50*, MITF TRPM1 inh 17, Shn3 3UTR inh -9, TWEAK-Fn14 inh 24, HIF-2a inh 23 and LMP1 NFkB inh 28.
For Cn1c(O)c(N=NC(=O)CNC(=O)c2ccccc2)c2ccccc21 the results were TROY NFkB inh -5, MITF TRPM1 inh 1, Shn3 3UTR inh -3, TWEAK-Fn14 inh -12, HIF-2a inh 4 and LMP1 NFkB inh -1.
